# Measurements reported in publication PMC7862700, “An all-to-all approach to the identification of sequence-specific readers for epigenetic DNA modifications on cytosine”.
# Columns and labels:
# Test in all cases: DAPPL (digital affinity profiling via proximity ligation, sequencing); 10 mM Tris-HCl pH 7.5, 50 mM NaCl, 1 mM DTT, 4% glycerol, room temperature, 30 min; GST-TFs on glutathione beads, 16-mer random dsDNA library, 0.1% formaldehyde crosslink after washing; high values mean tight binding
# FEV = target: T1, FEV (Homo sapiens, UniProt Q99581 1-238); details: protein: recombinant; tags: N-terminal GST; dsDNA, one strand shown
# T1 sequence: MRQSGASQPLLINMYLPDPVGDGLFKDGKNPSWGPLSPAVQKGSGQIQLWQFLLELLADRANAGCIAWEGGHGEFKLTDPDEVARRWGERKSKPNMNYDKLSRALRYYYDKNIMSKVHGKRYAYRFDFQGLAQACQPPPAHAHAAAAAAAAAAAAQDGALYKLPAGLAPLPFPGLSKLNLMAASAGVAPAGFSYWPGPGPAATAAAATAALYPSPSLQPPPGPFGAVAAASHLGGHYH
# Outline: (§1)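 Binding signal is given per hexamer as its read frequency for a factor divided by its frequency in the tag-only sample. GST-fused human transcription factors were expressed in yeast, captured on glutathione beads, barcoded with DNA and pooled with that sample, then incubated with 200 nmole of a 16-mer random double-stranded DNA library in Tris/NaCl/DTT/glycerol buffer for 30 min at room temperature. The pools were then washed, crosslinked, proximity-ligated, amplified by PCR and sequenced on an Illumina NextSeq500.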
# ETV5 = ETV5 (Homo sapiens, UniProt P41161 1-510); details: protein: recombinant; tags: N-terminal GST; dsDNA, one strand shown
# Outline: as §1
# HSF1 = HSF1 (Homo sapiens, UniProt Q00613 1-529); details: protein: recombinant; tags: N-terminal GST; chain copies: 3; dsDNA, one strand shown
# Outline: as §1
# SPIC = target: T2, SPIC (Homo sapiens, UniProt Q8N5J4 1-248); details: protein: recombinant; tags: N-terminal GST; dsDNA, one strand shown
# T2 sequence: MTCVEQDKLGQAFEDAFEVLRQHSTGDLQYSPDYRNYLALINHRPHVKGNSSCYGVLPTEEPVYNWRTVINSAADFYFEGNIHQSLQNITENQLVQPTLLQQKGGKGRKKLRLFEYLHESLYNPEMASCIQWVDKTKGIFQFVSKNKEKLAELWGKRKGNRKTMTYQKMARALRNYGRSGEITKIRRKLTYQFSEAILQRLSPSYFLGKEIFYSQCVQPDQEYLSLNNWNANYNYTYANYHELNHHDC
# Outline: as §1
# ELF4 = ELF4 (Homo sapiens, UniProt Q99607 1-663); details: protein: recombinant; tags: N-terminal GST; dsDNA, one strand shown
# Outline: as §1
# ELK4 = target: T3, ELK4 (Homo sapiens, UniProt P28324-2 1-405); details: protein: recombinant; tags: N-terminal GST; dsDNA, one strand shown
# T3 sequence: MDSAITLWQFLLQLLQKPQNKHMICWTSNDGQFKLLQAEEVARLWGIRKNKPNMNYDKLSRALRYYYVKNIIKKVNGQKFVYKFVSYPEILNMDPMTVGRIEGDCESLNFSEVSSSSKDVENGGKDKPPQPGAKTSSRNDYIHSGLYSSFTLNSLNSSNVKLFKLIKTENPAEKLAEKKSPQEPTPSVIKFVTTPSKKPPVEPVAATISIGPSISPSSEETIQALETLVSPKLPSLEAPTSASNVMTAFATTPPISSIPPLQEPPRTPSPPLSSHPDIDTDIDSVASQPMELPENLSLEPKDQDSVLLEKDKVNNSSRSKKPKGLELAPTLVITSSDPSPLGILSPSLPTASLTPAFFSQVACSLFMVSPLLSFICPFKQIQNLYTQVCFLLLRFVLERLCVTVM
# Outline: as §1
# ETV2 = target: T4, ETV2 (Homo sapiens, UniProt O00321 1-342); details: protein: recombinant; tags: N-terminal GST; dsDNA, one strand shown
# T4 sequence: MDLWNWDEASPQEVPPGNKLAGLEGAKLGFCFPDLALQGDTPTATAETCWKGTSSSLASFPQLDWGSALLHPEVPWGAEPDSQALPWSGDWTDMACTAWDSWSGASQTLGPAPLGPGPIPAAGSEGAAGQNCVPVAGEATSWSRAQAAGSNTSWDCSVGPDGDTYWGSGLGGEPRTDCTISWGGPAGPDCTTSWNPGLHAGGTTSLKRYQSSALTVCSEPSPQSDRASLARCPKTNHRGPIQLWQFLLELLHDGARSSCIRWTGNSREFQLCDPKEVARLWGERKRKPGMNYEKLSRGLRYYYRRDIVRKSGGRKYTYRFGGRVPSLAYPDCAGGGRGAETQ
# Outline: as §1
# ELF3 = target: T5, ELF3 (Homo sapiens, UniProt P78545 1-371); details: protein: recombinant; tags: N-terminal GST; dsDNA, one strand shown
# T5 sequence: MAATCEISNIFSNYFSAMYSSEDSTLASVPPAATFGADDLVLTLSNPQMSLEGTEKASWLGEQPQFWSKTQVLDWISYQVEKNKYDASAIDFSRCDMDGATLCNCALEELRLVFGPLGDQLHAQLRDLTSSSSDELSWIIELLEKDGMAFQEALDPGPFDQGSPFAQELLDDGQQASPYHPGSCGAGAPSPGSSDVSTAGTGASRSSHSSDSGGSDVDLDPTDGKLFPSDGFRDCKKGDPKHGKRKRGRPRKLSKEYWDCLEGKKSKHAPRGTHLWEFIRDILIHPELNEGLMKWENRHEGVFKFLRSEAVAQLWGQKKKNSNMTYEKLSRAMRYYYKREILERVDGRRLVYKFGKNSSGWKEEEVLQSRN
# Outline: as §1
# CRX = CRX (Homo sapiens, UniProt O43186 1-299); details: protein: recombinant; tags: N-terminal GST; dsDNA, one strand shown
# Outline: as §1
# ETV1 = ETV1 (Homo sapiens, UniProt P50549 1-477); details: protein: recombinant; tags: N-terminal GST; dsDNA, one strand shown
# Outline: as §1
# ERF = target: T6, ERF (Homo sapiens, UniProt P50548 1-548); details: protein: recombinant; tags: N-terminal GST; dsDNA, one strand shown
# T6 sequence: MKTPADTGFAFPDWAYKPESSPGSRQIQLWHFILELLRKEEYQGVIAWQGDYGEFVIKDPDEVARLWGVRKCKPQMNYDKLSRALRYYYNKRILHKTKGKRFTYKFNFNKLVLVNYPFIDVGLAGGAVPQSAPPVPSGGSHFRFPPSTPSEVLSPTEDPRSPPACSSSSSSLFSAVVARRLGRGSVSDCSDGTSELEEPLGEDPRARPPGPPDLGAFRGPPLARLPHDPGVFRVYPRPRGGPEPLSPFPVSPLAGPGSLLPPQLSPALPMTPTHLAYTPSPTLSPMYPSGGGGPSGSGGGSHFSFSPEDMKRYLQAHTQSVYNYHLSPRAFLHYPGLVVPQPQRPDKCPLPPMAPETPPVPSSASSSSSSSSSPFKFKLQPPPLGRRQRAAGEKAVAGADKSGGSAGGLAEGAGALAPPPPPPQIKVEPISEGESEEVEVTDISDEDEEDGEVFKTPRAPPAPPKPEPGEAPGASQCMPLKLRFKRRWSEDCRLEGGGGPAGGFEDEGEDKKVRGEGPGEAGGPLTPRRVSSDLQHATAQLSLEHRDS
# Outline: as §1
# ETV3L = target: T7, ETV3L (Homo sapiens, UniProt Q6ZN32 1-361); details: protein: recombinant; tags: N-terminal GST; dsDNA, one strand shown
# T7 sequence: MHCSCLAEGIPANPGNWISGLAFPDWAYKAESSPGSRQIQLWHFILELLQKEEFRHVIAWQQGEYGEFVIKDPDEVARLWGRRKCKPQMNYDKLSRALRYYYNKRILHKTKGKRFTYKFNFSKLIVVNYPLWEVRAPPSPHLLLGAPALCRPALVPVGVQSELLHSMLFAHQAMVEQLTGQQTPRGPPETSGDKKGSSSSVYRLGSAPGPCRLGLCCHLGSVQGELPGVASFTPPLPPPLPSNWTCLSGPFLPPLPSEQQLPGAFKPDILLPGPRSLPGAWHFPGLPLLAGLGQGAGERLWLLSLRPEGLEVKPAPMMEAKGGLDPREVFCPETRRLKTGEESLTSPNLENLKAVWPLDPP
# Outline: as §1
# ETS2 = target: T8, ETS2 (Homo sapiens, UniProt P15036 1-469); details: protein: recombinant; tags: N-terminal GST; dsDNA, one strand shown
# T8 sequence: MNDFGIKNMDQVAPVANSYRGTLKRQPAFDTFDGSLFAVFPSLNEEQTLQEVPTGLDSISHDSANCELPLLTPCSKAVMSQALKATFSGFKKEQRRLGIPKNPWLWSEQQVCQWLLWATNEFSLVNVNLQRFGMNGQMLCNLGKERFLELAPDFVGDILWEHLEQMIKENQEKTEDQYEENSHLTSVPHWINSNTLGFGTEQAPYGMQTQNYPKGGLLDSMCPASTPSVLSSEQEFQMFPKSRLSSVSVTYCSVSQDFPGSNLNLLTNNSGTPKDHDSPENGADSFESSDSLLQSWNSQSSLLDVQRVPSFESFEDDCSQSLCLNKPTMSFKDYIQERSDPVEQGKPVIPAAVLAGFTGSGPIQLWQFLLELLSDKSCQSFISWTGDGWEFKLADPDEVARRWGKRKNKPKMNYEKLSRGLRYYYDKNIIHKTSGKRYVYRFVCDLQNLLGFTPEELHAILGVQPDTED
# Outline: as §1
# SPDEF = target: T9, SPDEF (Homo sapiens, UniProt O95238 1-335); details: protein: recombinant; tags: N-terminal GST; dsDNA, one strand shown
# T9 sequence: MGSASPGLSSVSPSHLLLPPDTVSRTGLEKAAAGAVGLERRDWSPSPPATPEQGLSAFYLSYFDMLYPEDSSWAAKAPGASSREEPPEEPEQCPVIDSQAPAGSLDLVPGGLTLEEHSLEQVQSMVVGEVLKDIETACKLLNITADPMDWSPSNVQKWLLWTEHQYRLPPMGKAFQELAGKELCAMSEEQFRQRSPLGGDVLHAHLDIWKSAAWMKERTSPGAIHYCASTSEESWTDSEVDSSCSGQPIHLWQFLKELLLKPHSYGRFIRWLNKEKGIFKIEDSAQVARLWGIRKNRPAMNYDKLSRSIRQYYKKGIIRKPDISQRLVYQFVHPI
# Outline: as §1
# ETV7 = target: T10, ETV7 (Homo sapiens, UniProt Q9Y603 1-341); details: protein: recombinant; tags: N-terminal GST; dsDNA, one strand shown
# T10 sequence: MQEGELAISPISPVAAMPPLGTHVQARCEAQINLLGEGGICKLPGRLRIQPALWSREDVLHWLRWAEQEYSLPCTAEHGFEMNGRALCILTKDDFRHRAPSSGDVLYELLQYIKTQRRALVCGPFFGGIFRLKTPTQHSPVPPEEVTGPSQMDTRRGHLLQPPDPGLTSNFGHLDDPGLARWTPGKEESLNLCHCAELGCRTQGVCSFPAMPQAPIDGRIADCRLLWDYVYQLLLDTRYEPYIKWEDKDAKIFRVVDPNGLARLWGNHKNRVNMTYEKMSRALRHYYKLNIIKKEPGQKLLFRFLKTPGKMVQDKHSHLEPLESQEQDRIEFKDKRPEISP
# Outline: as §1
# ELF5 = target: T11, ELF5 (Homo sapiens, UniProt Q9UKW6-2 1-255); details: protein: recombinant; tags: N-terminal GST; dsDNA, one strand shown
# T11 sequence: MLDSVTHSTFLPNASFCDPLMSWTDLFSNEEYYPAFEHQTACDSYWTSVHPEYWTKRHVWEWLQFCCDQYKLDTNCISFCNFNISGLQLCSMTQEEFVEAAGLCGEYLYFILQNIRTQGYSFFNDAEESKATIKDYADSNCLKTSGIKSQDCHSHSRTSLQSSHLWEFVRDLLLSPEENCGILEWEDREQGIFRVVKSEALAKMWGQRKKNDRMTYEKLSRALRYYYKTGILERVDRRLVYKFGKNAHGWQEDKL
# Outline: as §1
# ETV3 = target: T12, ETV3 (Homo sapiens, UniProt P41162-2 1-143); details: protein: recombinant; tags: N-terminal GST; dsDNA, one strand shown
# T12 sequence: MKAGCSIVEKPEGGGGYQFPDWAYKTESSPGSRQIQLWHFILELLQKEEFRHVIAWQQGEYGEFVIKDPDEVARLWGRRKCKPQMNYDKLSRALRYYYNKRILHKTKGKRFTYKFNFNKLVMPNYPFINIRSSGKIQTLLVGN
# Outline: as §1
# ETV6 = ETV6 (Homo sapiens, UniProt P41212 1-452); details: protein: recombinant; tags: N-terminal GST; dsDNA, one strand shown
# Outline: as §1
# ELF4, sequence (Q99607 whole entry): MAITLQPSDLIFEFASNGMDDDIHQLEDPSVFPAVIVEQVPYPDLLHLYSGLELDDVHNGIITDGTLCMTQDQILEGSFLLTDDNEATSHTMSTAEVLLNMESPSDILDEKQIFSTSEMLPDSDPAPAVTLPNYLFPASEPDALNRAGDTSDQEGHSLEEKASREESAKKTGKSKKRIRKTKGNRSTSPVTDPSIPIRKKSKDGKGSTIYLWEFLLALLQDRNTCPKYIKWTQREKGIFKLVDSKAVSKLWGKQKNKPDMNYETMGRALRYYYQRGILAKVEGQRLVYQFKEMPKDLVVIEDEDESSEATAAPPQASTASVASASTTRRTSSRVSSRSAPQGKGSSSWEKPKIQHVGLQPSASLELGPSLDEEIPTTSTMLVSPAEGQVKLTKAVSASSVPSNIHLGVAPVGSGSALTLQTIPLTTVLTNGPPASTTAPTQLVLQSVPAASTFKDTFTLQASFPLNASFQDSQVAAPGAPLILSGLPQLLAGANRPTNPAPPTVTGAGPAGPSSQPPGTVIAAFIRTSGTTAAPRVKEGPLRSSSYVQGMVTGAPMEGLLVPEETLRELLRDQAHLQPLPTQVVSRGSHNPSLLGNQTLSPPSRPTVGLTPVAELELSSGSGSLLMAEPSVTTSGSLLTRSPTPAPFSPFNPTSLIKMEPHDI
# CRX, sequence (O43186 whole entry): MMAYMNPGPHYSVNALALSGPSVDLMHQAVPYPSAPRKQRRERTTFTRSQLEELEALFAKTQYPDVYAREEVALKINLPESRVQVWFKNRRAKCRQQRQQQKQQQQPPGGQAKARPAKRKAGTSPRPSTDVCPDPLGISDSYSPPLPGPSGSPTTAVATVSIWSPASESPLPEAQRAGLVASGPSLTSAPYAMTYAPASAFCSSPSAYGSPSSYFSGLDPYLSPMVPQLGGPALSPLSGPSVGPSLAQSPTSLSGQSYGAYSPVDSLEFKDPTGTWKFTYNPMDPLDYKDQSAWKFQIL
# ETV6, sequence (P41212 whole entry): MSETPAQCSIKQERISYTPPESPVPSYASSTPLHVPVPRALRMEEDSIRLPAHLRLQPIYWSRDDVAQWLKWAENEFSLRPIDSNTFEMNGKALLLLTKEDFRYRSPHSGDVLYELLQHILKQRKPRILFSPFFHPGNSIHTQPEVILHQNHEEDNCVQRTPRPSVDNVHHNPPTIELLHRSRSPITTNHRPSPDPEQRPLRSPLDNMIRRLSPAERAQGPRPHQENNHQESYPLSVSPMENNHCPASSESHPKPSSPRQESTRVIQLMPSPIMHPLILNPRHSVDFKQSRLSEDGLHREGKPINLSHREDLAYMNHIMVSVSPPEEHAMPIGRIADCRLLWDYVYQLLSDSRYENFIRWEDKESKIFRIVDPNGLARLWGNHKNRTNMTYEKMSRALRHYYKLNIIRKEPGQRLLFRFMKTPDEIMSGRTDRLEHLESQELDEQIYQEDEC
# ETV5, sequence (P41161 whole entry): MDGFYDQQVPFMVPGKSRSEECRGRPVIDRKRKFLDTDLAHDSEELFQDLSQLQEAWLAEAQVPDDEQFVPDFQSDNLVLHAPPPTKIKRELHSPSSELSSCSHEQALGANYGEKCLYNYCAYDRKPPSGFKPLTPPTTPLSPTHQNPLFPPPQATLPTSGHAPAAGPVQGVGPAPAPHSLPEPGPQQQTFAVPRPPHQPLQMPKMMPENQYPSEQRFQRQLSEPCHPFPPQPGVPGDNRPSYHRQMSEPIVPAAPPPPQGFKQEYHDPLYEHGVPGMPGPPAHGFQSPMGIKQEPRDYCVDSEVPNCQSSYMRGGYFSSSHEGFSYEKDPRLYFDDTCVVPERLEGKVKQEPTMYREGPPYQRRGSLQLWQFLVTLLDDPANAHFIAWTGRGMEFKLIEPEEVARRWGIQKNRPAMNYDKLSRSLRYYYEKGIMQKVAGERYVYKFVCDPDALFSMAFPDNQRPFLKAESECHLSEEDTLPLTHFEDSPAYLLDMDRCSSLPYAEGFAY
# ETV1, sequence (P50549 whole entry): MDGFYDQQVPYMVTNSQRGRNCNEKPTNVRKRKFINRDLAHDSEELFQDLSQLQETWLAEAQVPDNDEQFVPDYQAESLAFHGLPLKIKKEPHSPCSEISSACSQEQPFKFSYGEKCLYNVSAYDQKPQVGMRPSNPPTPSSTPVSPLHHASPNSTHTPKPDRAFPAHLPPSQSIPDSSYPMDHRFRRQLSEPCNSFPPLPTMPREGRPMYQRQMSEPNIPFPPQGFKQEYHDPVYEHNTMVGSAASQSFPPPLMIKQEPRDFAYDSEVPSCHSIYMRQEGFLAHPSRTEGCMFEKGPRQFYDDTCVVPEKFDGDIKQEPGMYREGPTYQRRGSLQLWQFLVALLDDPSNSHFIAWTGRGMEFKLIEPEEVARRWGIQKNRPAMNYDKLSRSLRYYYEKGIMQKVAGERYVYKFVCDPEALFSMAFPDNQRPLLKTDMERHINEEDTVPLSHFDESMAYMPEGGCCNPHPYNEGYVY
# HSF1, sequence (Q00613 whole entry): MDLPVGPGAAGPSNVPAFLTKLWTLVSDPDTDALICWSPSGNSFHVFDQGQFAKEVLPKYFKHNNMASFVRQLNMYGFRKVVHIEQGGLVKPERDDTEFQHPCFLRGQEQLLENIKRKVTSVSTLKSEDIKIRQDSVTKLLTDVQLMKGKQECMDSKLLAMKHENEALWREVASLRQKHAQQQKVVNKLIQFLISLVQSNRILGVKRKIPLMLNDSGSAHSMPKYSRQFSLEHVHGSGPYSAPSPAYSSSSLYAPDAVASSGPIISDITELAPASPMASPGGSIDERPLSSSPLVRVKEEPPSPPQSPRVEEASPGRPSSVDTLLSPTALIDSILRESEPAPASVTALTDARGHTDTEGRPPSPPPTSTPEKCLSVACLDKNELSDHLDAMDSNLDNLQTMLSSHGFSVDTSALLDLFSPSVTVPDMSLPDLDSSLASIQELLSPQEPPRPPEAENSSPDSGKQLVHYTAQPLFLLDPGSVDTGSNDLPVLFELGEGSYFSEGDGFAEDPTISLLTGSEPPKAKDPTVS
sequence,measurement,setting,value
GAAATC,binding signal,FEV,"2.32 fold enrichment (6-mer frequency, TF over GST control)"
same,binding signal,ETV5,"1.58 fold enrichment (6-mer frequency, TF over GST control)"
same,binding signal,HSF1,"1.23 fold enrichment (6-mer frequency, TF over GST control)"
same,binding signal,SPIC,"1.48 fold enrichment (6-mer frequency, TF over GST control)"
same,binding signal,ELF4,"1.42 fold enrichment (6-mer frequency, TF over GST control)"
same,binding signal,ELK4,"1.31 fold enrichment (6-mer frequency, TF over GST control)"
same,binding signal,ETV2,"1.45 fold enrichment (6-mer frequency, TF over GST control)"
same,binding signal,ELF3,"1.27 fold enrichment (6-mer frequency, TF over GST control)"
same,binding signal,CRX,"1.26 fold enrichment (6-mer frequency, TF over GST control)"
same,binding signal,ETV1,"1.5 fold enrichment (6-mer frequency, TF over GST control)"
same,binding signal,ERF,"1.31 fold enrichment (6-mer frequency, TF over GST control)"
same,binding signal,ETV3L,"1.42 fold enrichment (6-mer frequency, TF over GST control)"
same,binding signal,ETS2,"1.41 fold enrichment (6-mer frequency, TF over GST control)"
same,binding signal,SPDEF,"1.4 fold enrichment (6-mer frequency, TF over GST control)"
same,binding signal,ETV7,"1.46 fold enrichment (6-mer frequency, TF over GST control)"
same,binding signal,ELF5,"1.58 fold enrichment (6-mer frequency, TF over GST control)"
same,binding signal,ETV3,"1.42 fold enrichment (6-mer frequency, TF over GST control)"
same,binding signal,ETV6,"1.49 fold enrichment (6-mer frequency, TF over GST control)"
